# Test results published in the supplement of paper PMC8877412.
# Structures can show the parent of a compound that is named as a salt. ± gives the uncertainty stated by the source.
# Tested on: NCC-PMP1-C1
# Assay: cell viability relative to DMSO control; higher = less growth inhibition
# Details: 10 µM; 72 h
# Protocol: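 NCC-PMP1-C1 pseudomyxoma peritonei cells were seeded in 384-well plates coated with Matrigel and MEF (1e4 cells). Viability was read after 72 h by CCK-8 and expressed as % of the DMSO control, mean ± SD of duplicates.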
row,SMILES,cell viability [%]
1,CNC(=O)c1ccccc1Sc1ccc2c(/C=C/c3ccccn3)n[nH]c2c1 [Axitinib],61.27 ± 0.13
2,Cc1ccc(NC(=O)c2ccc(CN3CC[C@H](N(C)C)C3)c(C(F)(F)F)c2)cc1Nc1nccc(-c2cncnc2)n1 [Bafetinib (INNO-406)],72.1 ± 3.7
3,C#Cc1cccc(Nc2ncnc3cc(OCCOC)c(OCCOC)cc23)c1 [Erlotinib],66.7 ± 5.8
4,CC[C@]1(O)C[C@@H]2CN(CCc3c([nH]c4ccccc34)[C@@](C(=O)OC)(c3cc4c(cc3OC)N(C)[C@H]3[C@@](O)(C(=O)OC)[C@H](OC(C)=O)[C@]5(CC)C=CCN6CC[C@]43[C@@H]65)C2)C1 [Vinblastine sulfate],43.6 ± 2.9
